# Screening data: PubChem BioAssay, National Center for Advancing Translational Sciences (NCATS)
# HCV inhibitor – blocks hepatitis C virus. Huh7.5.1 HCVcc-Cre infection, luciferase reporter, 44 h. Potency, µM (highest dose often 41.8 µM), without a hit: at the top dose activity change, negative = inhibition, actives largely listed as inhibitors. actives 3.4% (n = 340,000); also: potency is read from the fitted curve at half-maximal effect; % is scaled to controls: 0 for no effect and ±100 for the full control effect
#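 After 44 h co-culture of compound, cells and HCVcc-Cre (~0.5 moi), substrate is added for 15 min at room temperature and luciferase measured over 15 sec. Cells were seeded at 1,000/well and pre-cultured 4 h.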
# Pf growth 48h – inhibits P. falciparum growth in the first generation, 48 h | actives 5.9% (n = 310,000) | Potency, µM (titrated, usually from 28.7 µM), for the others: at the highest dose activity change, negative = inhibition, most hits filed as inhibitors | P. falciparum luciferase growth in erythrocytes, 48 h; also: potency is read from the fitted curve at half-maximal effect; % is scaled to controls: 0 for no effect and ±100 for the full control effect
#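 Firefly luciferase activity from engineered P. falciparum reports growth; inhibitors lower the luminescent signal. Cultures contained 2% hematocrit erythrocytes at 0.1% final parasitemia.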
# HCMV antiviral – inhibitors of human cytomegalovirus; HFF cells, HCMV-luciferase reporter, 72 h; hits give low values; activity change, negative = inhibition, % at 57.5 µM; actives 4.5% (n = 410,000); AID 1259415; in the data active = activity change below about -60%; inconclusive = no clear call, values can overlap the other calls; inactive = above about -39%; also: % is scaled to controls: 0 for no effect and ±100 for the full control effect
#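 Luciferase read-out from HCMV-luciferase-infected HFFs (MOI 1 PFU/cell) 72 h post infection at 37C; compounds added after 16 h cell attachment; activity normalized between buffer-only basal and Salinomycin (10uM) inhibitor controls.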
# Shiga inhibitor – Shiga toxin inhibition; Vero cells, Shiga toxin protein synthesis inhibition reporter; inhibition, % at 38.7 µM; actives 9.2% (n = 290,000); AID 2315; in the data active = inhibition mostly above about 28%, no sharp cut-off; inactive = mostly below about 43%; also: 0% is about no effect
# Pf growth 96h – P. falciparum growth inhibition at 96 hour, primary screen for plastid delayed-death inhibitors; P. falciparum luciferase reporter growth, 96 h; actives 6.9% (n = 320,000); Potency, µM (series often up to 28.7 µM), for the others: top-dose activity change, negative = inhibition, most hits filed as inhibitors; also: potency is read from the fitted curve at half-maximal effect; % is scaled to controls: 0 for no effect and ±100 for the full control effect
#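 Readout is luminescence from an integrated firefly luciferase in P. falciparum. Red cells, 2% hematocrit and 0.05% parasitemia final, were cultured with compound through two parasite generations (96 hours) at 37 C, 5% CO2.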
# CHX counter – counter-screen hit for Shiga toxin inhibitors, cycloheximide | max response, % | actives 12% (n = 300,000) | cell reporter, cycloheximide protein synthesis inhibition counterscreen; in the data active = max response mostly above about 13%, no sharp cut-off; inactive = mostly below about 14%; also: read at 38.3 µM for the half of the compounds with a filed dose; 0% is about no effect
# The depositor's hits bear a star; ? = inconclusive; . = not tested or not shown; [ ] = remark or other dose. The list is not random: actives were taken first. Their share in the collection is about 21%. Unless noted, calls follow the shape of the dose curve; as a rule, active = well fitted inhibition curve with a large enough effect; inconclusive = small, poorly fitted or top-dose-only effect, or another doubt; inactive = no such curve, though single readings can be large or run the other way.
SMILES,HCV inhibitor,Pf growth 48h,HCMV antiviral,Shiga inhibitor,Pf growth 96h,CHX counter
CCN(CC)C(=O)/C(=C/c1cccc([N+](=O)[O-])c1)NC(=O)c1ccco1,-10%,5%,57,-12,?,-3
CCc1nnc(NC(=O)CCS(=O)(=O)c2ccc(C)cc2)s1,6%,?,37,.,5%,.
O=C(Nc1ccc2c(c1)nc1n2CCSC1)c1ccccc1,-24%,5%,-8,43*,-2%[5.75 µM],40*
O=S(=O)(/N=C(/NS(=O)(=O)c1ccccc1)c1ccccc1)c1ccccc1,-3%,12%,-106*,18,-6%,2
COc1ccc(-n2[nH]c3c(cnc4ccccc43)c2=O)cc1,.,.,-4,.,.,.
COc1ccc(Cl)cc1C(=O)N1CCN(Cc2ccc3c(c2)OCO3)CC1,-1%,-26%,9,6,-3%,3
CS(=O)(=O)N(CC(=O)NC1CCCCC1)Cc1ccc(F)cc1,10%,-2%,-19,-2,2%,-1
CCOc1cc2c(cc1OCC)C(CC(=O)O)N(C(=O)Nc1ccc(Br)c(C)c1)CC2 (stereo not drawn),.,.,108,.,.,.
CCOc1cccc2sc(NC(=O)c3ccc(S(=O)(=O)N4CCCCC4)cc3)nc12,.,.,-8,.,.,.
CSCCC(NC(=O)c1ccccc1)C(=O)NNC(=O)c1ccccc1 (stereo not drawn),3%,.,-62*,.,.,.
COc1cccc(C2CC(=O)Nc3cc4c(cc32)OCCO4)c1OC(C)C (stereo not drawn),-14%,?,-11,-6,97%,1
Cc1ccn2c(=O)nc(SCC(=O)NCc3ccccc3Cl)nc2c1,7%[8.37 µM],10%,-8,.,-19%,.
CCCc1cc(C(=O)Nc2cccc(Cl)c2C)no1,0%,102%,-17,66*,-17%,52*
Cc1c(Cl)cccc1N1CCn2c1nc1c2c(=O)n(CC(=O)O)c(=O)n1C,.,.,-15,.,.,.
CCc1ccc2[nH]c(=O)c(CN(Cc3ccccc3)C(=O)Nc3ccccc3OC)cc2c1,2.5µM*,-93%,?,-5,.,1
Cc1ccccc1Cn1c(=O)n(-c2ccccc2)c(=O)c2ccc(C(=O)NCc3ccco3)cc21,-1%[8.37 µM],-6%,-12,-26,8.3µM*,-8
O=C(COC(=O)c1cccnc1)c1ccc(Cl)cc1,16%,-31%,47,10,15%,12
Cc1ccc(CC(=O)Nc2ccc(S(=O)(=O)N3CCOCC3)cc2)cc1,-3%,-2%,-5,-2,35%,-5
CCOC(=O)c1c(NC(=O)CSc2nnc(-c3ccc(Cl)cc3)o2)sc2c1CCC2,3%,.,-38,.,.,.
CCOC(=O)N1CCC(NC(=O)c2sc3nc4n(c(=O)c3c2C)CCCC4)CC1,11%,.,-10,-8,2.3µM*,-3
Cc1ccc2[nH]c(CNC(=O)c3ccccc3F)cc2c1,-8%,50%,26,51,?,29*
COc1ccc(-c2coc3c(C(=O)NCC4CCOCC4)cccc23)c(C)c1,.,.,-61*,.,.,.
Cc1nn2c(-c3ccncc3)ccnc2c1Cl,25%,?,14,5,-3%,-4
Cc1ccc(OCC(=O)Nc2ccc3c(c2)OCCO3)cc1C,-5%,237%,-63*,178*,?,32*
CCC(C)NC(=O)Cn1c(=O)ccc2cc(S(=O)(=O)N3CCCC3)ccc21 (stereo not drawn),.,.,3,.,.,.
O=c1cc(SCc2ccc(Cl)cc2Cl)nc[nH]1,6%,.,-7,.,.,.
CCCc1cc(=O)n2[nH]c(NC(=O)c3ccco3)nc2n1,27%,22%,49,-6,?,-4
Cc1ccc(C)c(S(=O)(=O)N2CCN(c3nc(-c4cccnc4)nc4ccccc34)CC2)c1,11µM*,3.3µM*,20,.,?,.
CCOC(=O)c1c(NC(=O)CS(=O)(=O)c2cn(CC)c3ccccc23)sc2c1CCCCC2,?,0%,-71*,-16,?,-5
Cc1ccc2c(C)c(C(=O)Nc3ccc(S(=O)(=O)Nc4onc(C)c4C)cc3)oc2c1,0.5µM*,12%,-30,89*,9.3µM*,55*
